CHX counter = counter-screen hit for Shiga toxin inhibitors, cycloheximide. cell reporter, cycloheximide protein synthesis inhibition counterscreen. AID 2314. max response, %. 300,000 compounds, 12% hits; in the data active = max response mostly above about 13%, no sharp cut-off; inactive = mostly below about 14%; also: read at 38.3 µM for the half of the compounds with a filed dose; 0% is about no effect
AMA1-RON2 inh = inhibitors of Plasmodium falciparum AMA1-RON2 interaction; AlphaScreen AMA1-biotinylated RON2 peptide binding; Potency, µM (highest dose often 58.2 µM), inactives show top-dose activity change, negative = inhibition, actives largely listed as inhibitors; 360,000 compounds, 0.2% hits;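 also: potency is read from the fitted curve at half-maximal effect; 0% = vehicle wells and -100% = peptide control; nearly all actives have a fitted effect of over 45% in size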
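AMA1 (3D7) with his tag at 25 nM final met compounds first, then biotinylated RON2 peptide at 25 nM; detection used donor plus acceptor beads, 10 µg/mL apiece, read by AlphaScreen after 30 min at room temperature.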
Pf growth 48h = P. falciparum growth inhibition at 48 hours (one generation) | P. falciparum luciferase growth in erythrocytes, 48 h | AID 504832 | Potency, µM (doses to about 28.7 µM), for the others: at the highest dose activity change, negative = inhibition, hits mostly inhibitors | 310,000 compounds, 5.9% hits; also: potency is read from the fitted curve at half-maximal effect; % is scaled to controls: 0 for no effect and ±100 for the full control effect
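In quantitative HTS format, infected erythrocytes bearing luciferase-reporter parasites were treated for a single generation at 37 C. Luminescence after adding detection reagent served as the growth measure.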
Pf growth 96h = inhibits malaria parasite growth, 96 h | Potency, µM (titrated, usually from 28.7 µM), for inactives: at the highest dose activity change, negative = inhibition, most hits filed as inhibitors | 320,000 compounds, 6.9% hits | P. falciparum luciferase reporter growth, 96 h; also: potency is read from the fitted curve at half-maximal effect; % is scaled to controls: 0 for no effect and ±100 for the full control effect
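Plates of compound plus infected erythrocytes (2% hematocrit, 0.05% parasitemia final) incubate 96 hours, 37 C, 5% CO2. Detection reagent added; reduced luminescence from the parasites' luciferase reporter flags inhibition.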
HCV inh = HCV inhibition; Huh7.5.1 HCVcc-Cre infection, luciferase reporter, 44 h; Potency, µM (series often up to 41.8 µM), for the others: at the top dose activity change, negative = inhibition, hits mostly inhibitors; 340,000 compounds, 3.4% hits; also: potency is read from the fitted curve at half-maximal effect; % is scaled to controls: 0 for no effect and ±100 for the full control effect
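Whole-lifecycle infectious HCVcc-Cre system; cells 1,000/well, compound then virus (~0.5 moi) added 4 h after plating, 44 h culture. Luciferase read 15 sec following 15 min substrate incubation, room temp.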
Shiga toxin inh = inhibitors of Shiga toxin in Vero cells; 290,000 compounds, 9.2% hits; Vero cells, Shiga toxin protein synthesis inhibition reporter; inhibition, % at 38.7 µM; in the data active = inhibition mostly above about 28%, no sharp cut-off; inactive = mostly below about 43%; also: 0% is about no effect
The depositor's hits bear a star; i = inactive; ? = inconclusive; . = no result shown; [ ] = another dose, or the depositor's remark. Only some compounds are listed: those with a hit (about 21% of all), similar ones and a draw of the others. Unless noted, calls follow the shape of the dose curve; as a rule, active = well fitted curve in the direction sought with a large enough effect; inconclusive = small, poorly fitted or top-dose-only effect, or another doubt; inactive = no such curve, though single readings can be large; an effect the other way counts as inactive or inconclusive.

SMILES	CHX counter	AMA1-RON2 inh	Pf growth 48h	Pf growth 96h	HCV inh	Shiga toxin inh
COc1cccc(CNC(=O)[C@@H]2CCCN2C(=O)[C@H]2CCCCN2C(=O)OC(C)(C)C)c1	.	9.6%	.	.	.	.
O=C(CSc1ncn[nH]1)Nc1ccc(Br)cc1F	25.2*	-4.3%	53.5%	98.7%	11.1%	40.0
N#Cc1c(-c2ccccc2)cc2nc3ccccc3n2c1N	23.7*	10.3%	-14.0%	?	7.9%	0.5
Cc1ccc(OCCC(=O)Nc2ccc(C)c(F)c2)cc1	9.0	4.3%	14.7%	-6.7%	?	5.7
COc1cccc(NC(=S)Nc2ccc(O)cc2)c1	32.1*	19.7%	20.4%	64.2%	-19.2%	79.1*
Cc1ccc(Sc2c(C)[nH]n(C(C)(C)C)c2=O)cc1	-7.4	1.9%	-13.8%	82.3%	15.7%	-11.4
Cc1nc(CN2CCN(C(=O)c3ccc(C(C)(C)C)cc3)CC2)cs1	11.5	0.0%	.	11.7µM*	?	29.8
O=C(CNS(=O)(=O)c1ccc([N+](=O)[O-])cc1)N/N=C/c1ccc(O)cc1O	-1.4	76.8%	?	-29.1%	?	-5.8
O=C(c1ccccc1)c1ccc2nc(-c3ccc(NC(=O)c4ccccc4F)cc3)[nH]c2c1	12.1	-5.9%	?	32.2%	?	34.0*
CCc1nc2c(OCCOc3ccc(F)cc3)cccn2c1N(C)C(=O)CC(C)C	.	-5.8%	.	.	.	.
Cc1cc2c(cc1C)C(c1cccc(F)c1)CC(=O)N2 (stereo unspecified)	0.3	-3.3%	-2.9%	12.5%	-9.7%	4.4
CNC(=O)CSc1nnc(-c2ccco2)n1-c1cccc(OC)c1	-2.8	9.7%	-12.9%	2.08µM*	10.2%	-0.5
O=C(NC(=S)Nc1ccccc1N1CCCC1)c1ccc(F)cc1	9.8	-12.3%	?	6.8%	?	14.0
O=c1[nH]c(=S)[nH]c2c1[C@H](CCc1cccc(Cl)c1)O[C@H](C1CC1)C2	.	87.3%	.	.	.	.
Cc1cc2nc(-c3ccc(C#N)cc3)c(Cc3cccc(F)c3)n2c(C)c1Br	.	3.6%	.	.	.	.
Cc1nn(-c2cccc([N+](=O)[O-])c2)c(N)c1-c1ccccc1	38.9*	2.4%	187.6%	82.7%	-12.5%	72.7*
CC(C)(C)n1cccc1/C=C1\C(=O)NC(=O)N(c2ccccc2)C1=O	10.2	-2.4%	-6.6%	10.4µM*	16.7%	16.2
COc1cccc(OCCNc2ccc([N+](=O)[O-])cn2)c1	.	3.8%	-0.4%	?	3.2%	.
CCCCn1c(N)c(N(CC(C)C)C(=O)CCCSc2nncs2)c(=O)[nH]c1=O	-1.1	9.8%	23.3%	-4.1%	27.4%	22.8
Cc1cc(C)c2cc(CN(CCN3CCCC3)C(=O)Nc3ccc(F)cc3)c(=O)[nH]c2c1	4.1	-3.2%	?	?	?	-4.6
CSc1nnc2c(n1)c(C)nn2-c1ccc(C)cc1	19.6*	-11.4%	36.6%	-16.9%	19.4%	23.0
COc1ccc(OC)c(C2CC(c3ccc(NS(C)(=O)=O)cc3)=NN2C(=O)c2ccccc2)c1 (stereo unspecified)	10.5	-10.8%	?	?	11.8%	41.2
CC(C)NC(=O)C1(C)CN(S(C)(=O)=O)CC(=O)N1CCCN1CCOCC1 (stereo unspecified)	.	-2.1%	.	.	.	.
CC(=O)c1cccc(-c2ccnc3c2CC(C(=O)NCC2CCOCC2)O3)c1 (stereo unspecified)	.	9.2%	.	.	.	.
Cc1ccc(C(=O)OC(C)C(=O)c2cc(C)c(C)cc2C)o1 (stereo unspecified)	20.4*	9.4%	?	2.0%	?	27.1
SMILES	CHX counter	AMA1-RON2 inh	Pf growth 48h	Pf growth 96h	HCV inh	Shiga toxin inh
CCN(CCO)CC1CCCC2CCCCC21 (stereo unspecified)	.	2.9%	.	.	.	.
Fc1ccc(CNC(=S)Nc2cccc(C(F)(F)F)c2)cc1	13.4*	-7.7%[2.32 µM]	?	29.5%	?	18.0
NC(=O)Cn1cnc2nc3n(c2c1=O)CCC3	1.2	5.3%	15.3%	59.4%	10.7%	14.8
COc1cccc(C2NC(=O)c3ccccc3O2)c1OC (stereo unspecified)	-6.1	-3.4%	16.0%	29.1%	21.8%	-8.0
COc1ccc(Cn2cc(CN3CC(N4CC=CC4)CS3(=O)=O)nn2)cc1 (stereo unspecified)	.	-4.2%	.	.	.	.
N#CCCN(C(=O)COC(=O)/C=C/c1cccs1)c1ccccc1	.	-4.7%	.	.	3.5%	.
O=C(COc1ccc(F)cc1Br)N1CCc2ccccc21	41.6*	-6.2%	23.3%	1.5%	-1.1%	46.9*
OC(c1ccc(F)cc1)c1nc(-c2ccncc2)cs1 (stereo unspecified)	.	-1.9%	.	.	.	.
COc1ccc(OC)c(NC(=O)c2cccc(S(=O)(=O)N(Cc3ccccc3)c3ccccc3OC)c2)c1	1.5	-5.0%	14.7µM*	7.38µM*	-12.7%	-6.0
O=C(/C=C/c1ccccc1Cl)NC1CCCCC1	32.9*	0.0%	-16.6%	15.7%	-5.3%	26.5*
COc1ccc(CN2CCNC(=O)C2CC(=O)NCCC2=CCCCC2)cc1OC (stereo unspecified)	1.7	-4.8%	-5.7%	10.4µM*	9.4%	9.3
COc1ccc(CCNC(=O)C(C)c2ccc([N+](=O)[O-])cc2)cc1 (stereo unspecified)	-2.3	29.6%	-10.3%	8.28µM*	-8.4%	-9.5
CCCCOCCCNC(=O)C[C@@H]1C[C@@]2(C(=O)OC)CCCCC=C2N(Cc2ccccc2)C1=O	.	8.4%	.	.	.	.
CCn1c(SCC(=O)Nc2cccc(C)c2)nc2nc3c(cc2c1=O)COC(C)(C)C3	1.1	-8.3%	?	?	?	20.8
Cc1[nH]n(-c2ccccc2)c(=O)c1/C=N/NC(=O)c1cccc(F)c1	42.7*	10.3%	10.4µM*	-5.3%	11.2µM*	66.1*
COc1ccc2c(c1OC)C(=O)N1c3ccccc3COC21 (stereo unspecified)	41.2*	-1.8%	138.8%	25.7%	0.4%	80.2*
COCc1cc(CN2CCCC2)c(O)c2ncccc12	17.5	9.47µM*	2.94µM*	?	2.82µM*	-9.7
Cc1ccc(S(=O)(=O)N2CCN(C(=O)CCCOc3ccc(Cl)cc3C)CC2)cc1	.	-7.4%	?	?	?	.
O=C(CC(c1ccccc1)c1cc(Cl)ccc1O)N1CCOCC1 (stereo unspecified)	-4.0	-0.6%	11.4%	-32.5%	-4.9%	-7.6
CC(=O)N1c2ccc(S(=O)(=O)N3CCCC3)cc2CC1C(=O)NCc1ccc(N(C)C)cc1 (stereo unspecified)	-5.5	14.1%	-13.2%	6.57µM*	2.1%	8.9
COc1ccc([C@]23Cc4cc(OC)c(OC)cc4C(O2)C2=C(CC4(CCCCC4)OC2=O)O3)cc1	5.3	.	?	?	.	i
CSc1ccccc1NC(=O)CN(C)C(=O)C1CCN(C(=O)Nc2ccccc2)CC1	.	-4.7%	?	2.9%	-0.9%	.

Screening data: PubChem, National Center for Advancing Translational Sciences (NCATS)
